USP30 inh: inhibitors of human USP30 deubiquitinase; Ubiquitin carboxyl-terminal hydrolase 30 (Homo sapiens), Q70CQ3; purified USP30, Ub-rhodamine cleavage fluorescence; inhibition, % at 25 µM; actives 5.3% (n = 47,000); AID 1645860, 2021
USP10 inh: inhibitors of human USP10 deubiquitinase | Ubiquitin carboxyl-terminal hydrolase 10 (Homo sapiens), Q14694 | purified USP10, Ub-rhodamine fluorescence, 60 min | inhibition, % at 20 µM | actives 1.1% (n = 47,000) | AID 1645856, 2021
USP17 block: inhibitors of human USP17 deubiquitinase. Ubiquitin carboxyl-terminal hydrolase 17-like protein 5 (Homo sapiens), A8MUK1. purified USP17, Ub-rhodamine cleavage fluorescence, 3 h. inhibition, % at 50 µM. actives 6.5% (n = 47,000)
Target sequence (A8MUK1 whole entry, looked up): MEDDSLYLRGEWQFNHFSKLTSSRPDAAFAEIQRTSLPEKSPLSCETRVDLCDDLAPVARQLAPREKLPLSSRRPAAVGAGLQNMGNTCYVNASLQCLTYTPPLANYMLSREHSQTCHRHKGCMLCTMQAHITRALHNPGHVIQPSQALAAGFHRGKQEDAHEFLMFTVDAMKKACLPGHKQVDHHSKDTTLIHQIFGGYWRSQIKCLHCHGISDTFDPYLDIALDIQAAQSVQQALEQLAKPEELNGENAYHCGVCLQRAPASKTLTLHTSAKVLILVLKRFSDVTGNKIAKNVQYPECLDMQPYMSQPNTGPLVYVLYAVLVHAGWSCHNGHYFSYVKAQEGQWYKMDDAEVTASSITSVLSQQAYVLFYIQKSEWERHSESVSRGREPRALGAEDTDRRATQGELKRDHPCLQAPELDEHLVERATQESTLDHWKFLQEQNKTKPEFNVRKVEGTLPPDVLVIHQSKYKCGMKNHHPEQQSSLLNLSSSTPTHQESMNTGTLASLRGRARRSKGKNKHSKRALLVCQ
USP8 block: inhibitors of human USP8 deubiquitinase. inhibition, % at 20 µM. actives 4.2% (n = 47,000). AID 1645853, 2021. purified USP8, Ub-rhodamine cleavage fluorescence, 30 min. Ubiquitin carboxyl-terminal hydrolase 8 (Homo sapiens), P40818
USP28 inh: inhibitors of human USP28 deubiquitinase | purified USP28, Ub-rhodamine cleavage fluorescence, 30 min | inhibition, % at 25 µM | actives 3% (n = 47,000)
Starred values were filed as active, the others as inactive. In the library only some 14% were active in any assay of this set; here they are far more common. Cut-off read from the data, not from the text of the source: active = inhibition above about 30%; inactive = the rest.

How did CC1CCC(C(C)C)N(C(=O)c2c[nH]c3ccccc3c2=O)CC1 (centres undefined) do in these assays?
USP10 inh: 0; USP17 block: -4; USP8 block: 0

How did Cc1cc(NC(=O)c2nnn(-c3ccccc3Cl)c2C)no1 do in these assays?
USP30 inh: 14; USP10 inh: -1; USP17 block: 2; USP8 block: 6; USP28 inh: 86*

Results for CC1(C)CC(NC(=O)c2nc(-c3ccc(F)cc3)no2)CC(C)(C)N1 ?
USP30 inh: 34*; USP10 inh: 1; USP17 block: 16; USP8 block: 24; USP28 inh: 6

What do the screens show for `Cc1ccc(-c2nc(NC(=O)c3ccccn3)sc2C)cc1`?
USP30 inh: 24; USP10 inh: 5; USP17 block: -14; USP8 block: -65; USP28 inh: 13

Results for CCN1CCc2c(OCC(=O)Nc3cc(C(F)(F)F)ccc3Cl)cccc2C1=O ?
USP30 inh: 98*; USP10 inh: -1; USP17 block: 74*; USP8 block: -55; USP28 inh: 33*

How did O=C(Nc1c2c(nn1-c1ccc([N+](=O)[O-])cc1)CS(=O)(=O)C2)C1(c2ccc(Cl)cc2)CCCC1 do in these assays?
USP30 inh: -10; USP10 inh: 0; USP17 block: -7; USP8 block: -19; USP28 inh: 1

Results for CCCCSc1nc(SCC(=O)Nc2nccs2)c2c3c(sc2n1)COC(C)(CC)C3 (centres undefined) ?
USP10 inh: -2; USP17 block: -16; USP8 block: -5

What do the screens show for `Cc1cc(/C=C2\C(=N)N3N=C(c4ccco4)SC3=NC2=O)c(C)n1-c1ccc(F)c(Cl)c1`?
USP30 inh: -314; USP10 inh: 2; USP8 block: -32; USP28 inh: -58

What do the screens show for `CC1CCN(CCNC(=O)c2cc3cn(C4CC4)cc3s2)CC1`?
USP30 inh: -179; USP10 inh: -7; USP17 block: -19; USP8 block: 54*; USP28 inh: -63

How did COc1ccccc1-c1noc(-c2nnn(Cc3nc(-c4ccc(C)cc4)oc3C)c2C)n1 do in these assays?
USP30 inh: 32*; USP10 inh: -2; USP17 block: -7; USP8 block: 2; USP28 inh: -13

Results for O=C1CN(C(=O)c2ccc(N3CCC(Cc4ccccc4)CC3)nn2)CCN1 ?
USP30 inh: 3; USP10 inh: -4; USP17 block: -27; USP8 block: -1; USP28 inh: 13

How did CC(C)(C)c1nn(-c2ccccc2)c2[nH]c(=O)c(CNCc3ccco3)cc12 do in these assays?
USP30 inh: -280; USP10 inh: -3; USP17 block: -38; USP8 block: 39*; USP28 inh: -64

Results for Cc1noc(C)c1CN1CCN(C(=O)c2n[nH]c3ccccc23)CC1 ?
USP30 inh: 0; USP10 inh: 2; USP17 block: 0; USP8 block: 0; USP28 inh: 4

How did COc1cccc(C2CC(=O)Nc3c2sc(C(=O)O)c3-c2ccc(C)cc2)c1 (centres undefined) do in these assays?
USP30 inh: 30*; USP10 inh: 3; USP17 block: 14; USP8 block: 17; USP28 inh: 3

Results for O=C(Nc1ccc(Cl)cc1)C1CCC(=O)N1Cc1cccs1 (centres undefined) ?
USP30 inh: -8; USP10 inh: 2; USP17 block: -12; USP8 block: -1; USP28 inh: -5

What do the screens show for `COc1ccc(OCC(=O)Nc2ccc3c(c2)CCC(=O)N3Cc2ccccc2)cc1`?
USP30 inh: 32*; USP10 inh: 10; USP17 block: 13; USP8 block: 1; USP28 inh: 14

Results for O=C(c1ccco1)N1CCN(Cc2nc3scc(-c4ccc(F)cc4)c3c(=O)[nH]2)CC1 ?
USP30 inh: -26; USP10 inh: -7; USP17 block: 4; USP8 block: 9; USP28 inh: 2

How did O=C(Nc1ccccc1F)c1cc(-c2cccnc2)n[nH]1 do in these assays?
USP10 inh: 5; USP17 block: 70*; USP8 block: 2

How did CC1(C)CC(=O)c2c(C#N)sc(C#N)c2C1 do in these assays?
USP30 inh: -260; USP10 inh: -6; USP17 block: 18; USP8 block: 60*; USP28 inh: -74

How did COc1ccc(-c2nc(Cn3c(=O)n(C(C)C)c(=O)c4ccccc43)c(C)o2)cc1OC do in these assays?
USP30 inh: 0; USP10 inh: -2; USP17 block: -1; USP8 block: -5; USP28 inh: -4

How did CC(C)C[C@@H](C(=O)N[C@@H](C(=O)O)c1ccccc1)n1c(=O)[nH]c2ccccc2c1=O do in these assays?
USP30 inh: 3; USP10 inh: 2; USP17 block: -6; USP8 block: -48; USP28 inh: -6

What do the screens show for `O=C(Nc1ccc(Cl)cc1)C1CCCN(c2ncccn2)C1` (centres undefined)?
USP30 inh: 15; USP10 inh: -1; USP17 block: 10; USP8 block: 33*; USP28 inh: 10

What do the screens show for `COc1ccc(OC)c(CC2(NC(=O)c3ccccc3)N=C3C=CC=CN3C2=O)c1` (centres undefined)?
USP30 inh: 30*; USP10 inh: 3; USP17 block: 22; USP8 block: 27; USP28 inh: -2

What do the screens show for `CC(=O)c1c(O)c2ccccc2n(Cc2ccccc2)c1=O`?
USP30 inh: -77; USP10 inh: -5; USP17 block: -32; USP8 block: 36*; USP28 inh: -20

Results for CCn1cnc2c(-c3ccccc3)cn(CC(=O)NCc3ccc(F)cc3)c2c1=O ?
USP30 inh: -76; USP10 inh: -7; USP17 block: 0; USP8 block: 14; USP28 inh: -23

What do the screens show for `O=C(Cn1c(=O)n(-c2ccc(CC(=O)NC3CCCC3)cc2)c(=O)c2ccccc21)Nc1ccccc1[N+](=O)[O-]`?
USP30 inh: 16; USP10 inh: 44*; USP17 block: 21; USP8 block: 80*; USP28 inh: 14

What do the screens show for `COc1ccc(NS(=O)(=O)c2ccc(Cl)c(NC(=O)CC(=O)c3ccc([N+](=O)[O-])cc3)c2)cc1`?
USP30 inh: 15; USP10 inh: 24; USP17 block: 30; USP8 block: 37*; USP28 inh: 21

Results for Cc1cccc(NC(=O)C2CCN(C(=O)c3cc(-c4ccncc4)n[nH]3)CC2)c1 ?
USP30 inh: -53; USP10 inh: -2; USP17 block: 0; USP8 block: 2; USP28 inh: 1

Results for COc1cccc(-c2cc(C(=O)Nc3cccc(C(C)=O)c3)[nH]n2)c1 ?
USP30 inh: -64; USP10 inh: -5; USP17 block: 2; USP8 block: -13; USP28 inh: -32

Results for CCCCCC1OC(=O)c2c(C)cccc2Oc2ccc(O)c(CO)c2/C=C/C1O (centres undefined) ?
USP30 inh: 19; USP10 inh: 12; USP17 block: 23; USP8 block: 12; USP28 inh: 47*
